In PubChem BioAssay AID1347426 (Functional Genomics Laboratory (NCATS/FGL), 2020) one finds median seed-adjusted z-score data, which are given here for 108 sequences.

The campaign covered roughly 31,000 sequences. About 1,400 (4.5%) were called active. This is one part of a sample in which actives are shown more often than they occur. A number with no mark means an inactive call.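 How the source made its calls: active means median seed-adjusted z-score above 1 or below -1; inactive means the rest.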

A short description of this assay: Novel Modifiers of Survival Motor Neuron (SMN) Protein: Gene Identification via Genome-wide siRNA Screen.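 Further: luminescence tracks full-length SMN protein made from the SMN2 reporter.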 As to conditions: HEK293T SMN2-luciferase reporter, siRNA knockdown, 72 h; actives lie on both sides. In short, it runs like this: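 siRNA screen, 10418 genes ×3 siRNAs; 1 pmol/well, lipid reverse transfection into HEK293T SMN2-luc reporter line. 72 h, 37 °C, 5% CO2; ONE-Glo readout. Data: neg-ctrl normalized, log10, MAD; hit = MAD >1.0 or < -1.0.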
(In general: Reporter assays use an easily measured gene product as a stand-in for the process of interest.)
With GCAUCCUACCCGUUCCAUATT against MSX2, the median seed-adjusted z-score is -0.406. With CCUUAGAUCUCGCGAAGAATT against DCT, the median seed-adjusted z-score was -0.184. For GGGACUCUGUAUUCCCUCUTT against WFDC2, the median seed-adjusted z-score is -0.466. The result for GGAAGAUUACAACCGAACATT against ARHGEF12 reads 0.136. The result for CCAUUGUCACGGGCUUGUATT against ENPP3 reads 0.66. The result for GCAGAUCUCAUGUCCUCUATT against FPGS reads -0.853; that for CCCUCCUCGUGGAACCAUATT against NEURL2, 1.39 (active); that for GGAGCCUAUCAUAACCUUATT against ZNF484, 0.2. As to GCACAGUAGUCACCAAUGATT against FUCA2, the median seed-adjusted z-score is 0.562. In the case of GAAAUUCCACUGUAUCUAATT against COX7A2, the median seed-adjusted z-score is -0.0808. The result for GACCCGGUAUAUGAACUCATT against UCP3 reads 1.23 (active); that for CGACCUUCAAAGUUAACAATT against CLIP1, 0.853. With GAACUUGUCUUGCGCAAAATT against ZEB1, the median seed-adjusted z-score was -0.163.

In the case of CGUCAUCACCCUCAACUAUTT against NLGN3, the median seed-adjusted z-score was -0.0279.

As to GAGUGUAACUGCAACCAGATT against NTNG2, the median seed-adjusted z-score is 0.403. The result for GCACUGGACCAAUACAAGUTT against GPR84 reads 0.285.

On to GCCUCAGAAUUUAAUCAAATT against ALB, for which the median seed-adjusted z-score is -0.153. The result for GCAGAAUAACCUCCAGUAUTT against SLC35A2 reads 1.06 (active); that for GCCCUUACAGGGUAUCAAATT against DDX46, -1.24 (active); that for GCCUCGAGCCUAUUCGUUATT against PCDHB4, 0.00998. The result for GCAGUAUCGAGCUUCCGAATT against ACAD10 reads -0.269; that for CACUGUAACGACUUCCUUATT against CCIN, 0.0472; that for GGCCUAUAAUGAAUACCCUTT against GLRA1, 0. As for AGAUCUACAUCGUGAUGAATT against CDC2L1, the median seed-adjusted z-score is -1.14 (active). The result for GGCUAUUGAUUGUCCACAUTT against L2HGDH reads -0.346. For GCAUCACACUCACCAACUATT against GPR124, the median seed-adjusted z-score is 0.00658.

On to GACAAGACGUGGUCAAGAATT against BCL2L13, for which the median seed-adjusted z-score was 0.311. The result for CAGGCGCCUGAAGUACAUATT against SLC35A2 reads 1.06 (active); that for GCUCAAUUGUCGAUCUUUATT against ERO1LB, 0.565; that for GGAUUUCCAGGGAUAUUUATT against CDKN2B, 0.0154. The result for UCGUGGACCUGGUCUGUUATT against OGDHL reads -0.0878; that for UCUGGCUUAUUAUAACUAUTT against ACOT2, 0.578. Take GAGCUGAACUUGUCAUUCUTT against RANGAP1: the median seed-adjusted z-score was -0.0379. For UCAUCUUCAUCGACCGGAATT against AGPAT1, the median seed-adjusted z-score was -1.38 (active).

As for AAAUCCCGGUGAUCAUCGATT against MAP1LC3A, the median seed-adjusted z-score is 0. As to GGAUUAUAUUGACAUCAGUTT against DLST, the median seed-adjusted z-score is 1.16 (active).

With GGACGACCGUGUAUAGUUUTT against RFESD, the median seed-adjusted z-score is -0.503. GAGUCUUUAUUGGUAAAGATT against GLRX: the median seed-adjusted z-score was -0.0561. On to GGAUCAGCCGAGGAUGAAATT against PPP1R15A, for which the median seed-adjusted z-score was 0.539. Regarding GCUGGGUAGUUUGACUGAATT against TRIM61, the median seed-adjusted z-score was 0.0116. The result for UGUUCAGCCUUGACUCAAATT against RHOU reads -1.44 (active); that for GCCCAACAGUCAUUCAACATT against CHMP5, 0; that for CUCCUGCAGUUGAAGGUGATT against FKBP8, -0.304. The result for GGAAUGUGGUAACAGGAGATT against GMPR2 reads 0.232.

With GCGUGUUCCCAAUAGUGUATT against OGT, the median seed-adjusted z-score is 0.411. The result for GACUCAAUGGUUUGCAUUATT against CTDP1 reads -2.29 (active); that for GCAGGACCUUUUAGCAUCUTT against LYL1, -0.118; that for GCUAUACGGUUGACAACGATT against ISLR, 0.00807. The result for AAAGCACAGUGUUAAAUGATT against TAC1 reads 0.0499. The result for GGUGUAAAAGUGAUUAUAATT against LCLAT1 reads 0; that for GGGAUAAGCAGAUAGAAGATT against MYST2, -1.46 (active). For the sequence GAGACAAAUUUGGGCCUUATT against HSF4, the median seed-adjusted z-score was 0.926. Consider CGGAGAAGAUGUUCGCCGATT against SIL1, for which the median seed-adjusted z-score is 0.0292.

Turning to GCCACGAAAAUCAAUGAGATT against EDF1, the median seed-adjusted z-score is 0.0783. For the sequence GAUUCUUCCCGGCAUCAUATT against GUCY1A3, the median seed-adjusted z-score is 0.187. The result for GGACCUACACUUUUCUCUUTT against FAM53B reads -0.00535; that for CCAGAAGCGAAUCACCACATT against POLR2F, -3.52 (active); that for CGGCUGUGGUGAACCAGUATT against INHBB, -0.522. The result for CAUUCAAUCCGGACCAUUUTT against CYP2J2 reads 0.00659. The result for GCAAAAUGAUCAUUAAUGATT against EIF3C reads 0.56; that for GGAAUUACGGAGAUAUAGATT against TRRAP, -1.25 (active). On to AAUUCGAGCUGGUGCCAUCTT against MYCL1, for which the median seed-adjusted z-score is 0.0658. In the case of GCAAGUUAGUGGAUUAAAATT against FOXP1, the median seed-adjusted z-score is -0.198. As for CAGUGAAGGUGAAAUUCGATT against UCHL5, the median seed-adjusted z-score is -0.358. With ACCUGUUAAUGGCCUUUGUTT against SLC30A3, the median seed-adjusted z-score is -1.26 (active). The result for GAAUUUUGAUGGACAAGUUTT against RAG2 reads 0.138. The result for CCGGAAUUUUUGACAAGAATT against PTGS2 reads -0.21; that for ACAUUGAACGUCCCACGUATT against TUBA3E, -0.35; that for GAAGGUUUCUGUGCCCUCATT against SLC4A9, 0.

For GGAAAGUUGUGGGUCUAAUTT against SERPINA7, the median seed-adjusted z-score is 0.0925.

On to CCAGGAGAAAUAUAAGUCATT against ZNF627, for which the median seed-adjusted z-score was 0.204. The result for CGAGCAUUCUCUCUUGAAATT against MED24 reads -2.3 (active). The result for GGAGAAGAAUGAGCAACUUTT against ADAM19 reads 0.0996; that for AGUGAACUCCGGUCCUGCATT against RAB11FIP3, 0.0361. For the sequence GGAGUAACUGAGAUAGAAATT against AGPAT3, the median seed-adjusted z-score was 0. The result for GGCUCAUAAUGGAGCAGGUTT against TIMM13 reads -0.422; that for CCAUCGGAAUCUUGACGAATT against MX1, -1.49 (active). Consider AGGGAGCAAAUGAACCUGATT against VIP, for which the median seed-adjusted z-score was 1.52 (active). For the sequence GACUGAUGCUUUGACUGAATT against NPTX2, the median seed-adjusted z-score was 0.0558.

For the sequence GGAUGCUCCAAGUCUGUCATT against GPR179, the median seed-adjusted z-score was -0.513. The result for CAAGGUCAAGUGCGAGAAATT against MAFB reads 0.674; that for CAACCUUUCUUGUUAGUAATT against DHRS7, 0.255.

With GAACUUCACUUAGGACAUUTT against ATP6V1G1, the median seed-adjusted z-score is 0.311. The result for GCAUUGCCGAGAUCCAUGATT against PIK3R2 reads 0.421; that for CCUGCAGAAUAACCUGAUATT against OPTC, 0.0953; that for GCGAUGCCUAUAAAACCUATT against TRYX3, 2.3 (active).

With CUUUAUGACUUAGAGUUAATT against BAAT, the median seed-adjusted z-score is 0.641. The result for GGAUAAUACAGUUCGAUUATT against TAF5 reads -0.192; that for GACUGAUCCCUCUACUUCATT against SNTG1, 0.167. For the sequence ACGUGUUUGCUUCCACAAATT against NEURL2, the median seed-adjusted z-score is 1.39 (active). The result for GAAUGUCCCUGCUCCACAATT against SNAI1 reads 0.0196; that for GAUGAUAUCCUACUAGGCATT against CD302, 0.0818. The result for CUCCUGCUGCAAAACAAUATT against SLC25A6 reads -0.928. The result for CACCGUGUUUGACAACUAUTT against RAC2 reads -0.596. Turning to GCACACUUGAGUUUGUGUATT against HES6, the median seed-adjusted z-score is 0.71.

In the case of GGUUAGACAUCAGUCCUUUTT against DHX15, the median seed-adjusted z-score was 1.36 (active). The result for CCAGACCUCAUGUCACAGATT against ZNF777 reads 0.128; that for CGCCUUAUACUUUACCAAATT against MGC16703, 0.55; that for GGUUGGUCUCCUCUUCAUATT against PSMD10, 0.265. The result for CCCUUCUUGUUUACAUGAATT against SLC25A43 reads 0. Turning to GGACUUGGUUUUUCGUACATT against MED14, the median seed-adjusted z-score was -3.22 (active). The result for ACAACGUGGUGAGAUGCAATT against LOXL1 reads 0.0435; that for UCGAGGAAAUGAUCCGGGATT against GALE, -0.153.

GGAAACUUCUCACCUAUGATT against MAGED1: the median seed-adjusted z-score was 0.524. The result for CACGGAUUCUUGUUGGAAATT against RAB33B reads -0.758.

For the sequence GGUGAAAGGUCAGAUCUAATT against ZNF436, the median seed-adjusted z-score is 0.00767. Turning to GAUCGGCACUUACACCUGUTT against OPHN1, the median seed-adjusted z-score is 0.692. The result for GCCUUACAACUCUAAUGAATT against ZNF519 reads 0.0162.
